This test relates to RIVA. The test is described as follows: growth inhibition by drug alone (1 - RLU/untreated control) (fraction); higher = stronger inhibition. Particulars: 177Lu-lilotomab satetraxetan 0 ug/ml. Here is the method: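 RIVA (RI-1) ABC-DLBCL cells were pretreated or not for 18 h with 0.5 ug/ml 177Lu-lilotomab satetraxetan (600 MBq/mg), washed and seeded (3000 cells/well) on 384-well plates pre-printed with the Selleck Cambridge Cancer Compound library. Viability was read by RealTime-Glo luminescence on days 3-6 after seeding. Effect = 1 - RLU/mean RLU of the 48 untreated no-drug control wells per plate; Bliss score = (M-E)/(1-Fa).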

Molecules are shown by their SMILES. Where a name gives a salt, the structure may show the parent alone.

For the compound `Cc1c(C(=O)Nc2ccc(N3C[C@@H](C)O[C@@H](C)C3)nc2)cccc1-c1ccc(OC(F)(F)F)cc1` [LDE225 (NVP-LDE225, Erismodegib)], the “growth inhibition by drug alone” value by setting is: (10 nM, time (day): 3) -0.0165; (10 nM, time (day): 4) -0.00347; (10 nM, time (day): 5) -0.0773; (10 nM, time (day): 6) -0.419; (100 nM, time (day): 3) -0.213; (100 nM, time (day): 4) -0.137. Besides, the “growth inhibition by drug alone” value by setting is: (100 nM, time (day): 5) -0.143; (100 nM, time (day): 6) -0.258.

For `CN[C@@H](C)C(=O)N[C@H]1CN(C(=O)CC(C)C)CC[C@H]2CC[C@@H](C(=O)NC(c3ccccc3)c3ccccc3)N2C1=O`, the “growth inhibition by drug alone” value reads like this: (10 nM, time (day): 3) 0.00534; (10 nM, time (day): 4) -0.116; (10 nM, time (day): 5) -0.171; (10 nM, time (day): 6) -0.417; (100 nM, time (day): 3) -0.168; (100 nM, time (day): 4) -0.227. Moreover, the “growth inhibition by drug alone” value is, setting by setting: (100 nM, time (day): 5) -0.25; (100 nM, time (day): 6) -0.406.

Regarding `Cc1ccc(C(=O)N(CCCN)[C@@H](c2oc3cc(Cl)ccc3c(=O)c2Cc2ccccc2)C(C)C)cc1`, the “growth inhibition by drug alone” value runs as follows: (10 nM, time (day): 3) 0.945; (10 nM, time (day): 4) 0.955; (10 nM, time (day): 5) 0.965; (10 nM, time (day): 6) 0.967; (100 nM, time (day): 3) 0.918; (100 nM, time (day): 4) 0.938. The “growth inhibition by drug alone” value by setting is: (100 nM, time (day): 5) 0.95; (100 nM, time (day): 6) 0.957.

With `CNC(=O)c1ccccc1Sc1ccc2c(/C=C/c3ccccn3)n[nH]c2c1` [Axitinib], the “growth inhibition by drug alone” value (10 nM, time (day): 3) is -0.0928; the “growth inhibition by drug alone” value (10 nM, time (day): 4) is -0.118; the “growth inhibition by drug alone” value (10 nM, time (day): 5) is -0.216; the “growth inhibition by drug alone” value (10 nM, time (day): 6) is -0.609; the “growth inhibition by drug alone” value (100 nM, time (day): 3) was -0.116; the “growth inhibition by drug alone” value (100 nM, time (day): 4) is -0.0759. The “growth inhibition by drug alone” value was -0.117 (100 nM, time (day): 5) and -0.195 (100 nM, time (day): 6).

Regarding `COC1=CC(c2cc3ccccc3[nH]2)=N/C1=C\c1[nH]c(C)cc1C` [Obatoclax mesylate (GX15-070)], the “growth inhibition by drug alone” value by setting is: (10 nM, time (day): 3) 0.00951; (10 nM, time (day): 4) 0.024; (10 nM, time (day): 5) -0.054; (10 nM, time (day): 6) -0.371; (100 nM, time (day): 3) -0.444; (100 nM, time (day): 4) -0.248. For the same compound, the “growth inhibition by drug alone” value reads like this: (100 nM, time (day): 5) -0.309; (100 nM, time (day): 6) -0.6.

These data come from the supplement of paper PMC6897291.
